From PubChem BioAssay AID686979 (National Center for Advancing Translational Sciences (NCATS), 2013)
Out of some 420,000 compounds screened, about 50,000 (12%) were called active. Not shown: some 26% with an inconclusive outcome. The call rests on the fitted dose curve; in most records, active means well fitted inhibition curve with a large enough effect; inconclusive means small, poorly fitted or top-dose-only effect; inactive means flat fitted curve, though single readings scatter. Shown is part of a subset that was picked to be rich in actives. Entries that show only a call come without a potency.

Test: qHTS for Inhibitors of human tyrosyl-DNA phosphodiesterase 1 (TDP1): qHTS in cells in presence of CPT; further: nearly all actives have a fitted effect of over 55% in size
Conditions: chicken DT40 Tdp1-/-;hTDP1 cells + 20 nM CPT, ATP luminescence, 48 h; series mostly up to 46.2 µM
Procedure, shortened: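 Cell growth measured by CellTiter-Glo luminescence after a minimum 48 h, 37 C compound exposure with 20 nM CPT in Tdp1-knockout DT40 cells stably expressing hTDP1, seeded 400/well; qHTS titration format.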
Potency means the concentration at half of the fitted maximal effect.

SMILES | Potency
CCC(C)N(c1ccc(/C=C/c2ccnc3ccccc23)cc1)C(C)CC (stereo unspecified) | 7.08 µM (active)
Nn1c(SCC(=O)Nc2ccc3c(c2)CCC3)nnc1C1CC1 | inactive
Cc1cc(=O)oc2cc(OC(C)C(=O)NCCc3ccc(S(N)(=O)=O)cc3)ccc12 (stereo unspecified) | inactive
CCOc1ccc(NC(=O)CCC(=O)N/N=C/c2ccc([N+](=O)[O-])s2)cc1 | 10.3 µM (active)
O=C(NCCc1ccc2c(c1)OCCO2)c1cc2ccccc2o1 | 16.4 µM (active)
Cc1ccc(NC(=O)NC(=O)c2ccccc2)cc1F | inactive
CCOC(=O)c1sc(NC(=O)C(CC)Sc2nccn2C)nc1C (stereo unspecified) | inactive
Cc1cc(C)nc(NS(=O)(=O)c2ccc(NC(=O)c3cc(=O)c4ccc(C)c(C)c4o3)cc2)n1 | inactive
O=C(N[C@H]1CC[C@H](CC(=O)N2CCCCC2)O[C@@H]1CO)c1cccc(F)c1 | inactive
NC(=O)C1CCN(C(=O)c2ccc(C(F)(F)F)cc2)CC1 | inactive
CSc1ncccc1C(=O)NCC(c1ccco1)N1CCCCC1 (stereo unspecified) | inactive
CCc1nc2nc(C)c(NS(=O)(=O)c3ccc4c(c3)CCCC4)c(=O)n2[nH]1 | inactive
CCc1ccc(C2C(C#N)=C(N)N(N(C)C)C3=C2C(=O)CCC3)s1 (stereo unspecified) | inactive
CC(C)c1ccc(NC(=S)NC2CC3C=CC2C3)cc1 (stereo unspecified) | 14.6 µM (active)
COc1ccc(S(=O)(=O)NCCSc2nnnn2-c2ccccc2)cc1 | inactive
COC(=O)c1ccc(CNC(=O)c2ccc(S(=O)(=O)N3CCCCCC3)cc2)cc1 | inactive
O=C(C1COc2ccccc2O1)N(Cc1cccnc1)c1nc2c(F)cc(F)cc2s1 (stereo unspecified) | inactive
Cc1cn(COC/C=C/c2ccccc2)c(=O)[nH]c1=O | inactive
CSc1ncnc2c1ncn2CCCNCc1ccco1 | inactive

SMILES | Potency
Cc1cc(NC(=O)/C=C/C(=O)N(CC(=O)NC2CCCC2)c2ccc(F)cc2)no1 | inactive
Cc1c(Cl)c([N+](=O)[O-])nn1CC(=O)NCCCN1CCOCC1 | inactive
Cn1c(=O)[nH]c(=O)c2c1nc(CN(Cc1ccccc1)Cc1ccccc1)n2CCN1CCOCC1 | inactive
Cc1nc(CC(=O)NNS(=O)(=O)c2ccc(F)c(Cl)c2)cs1 | inactive
COc1cc(/C=C/C(=O)OCC(=O)c2ccccc2)cc(OC)c1OC | inactive
CCC1=Nc2cc(C(=O)NCCCOC(C)C)ccc2Sc2ccc(C)cc21 | 0.92 µM (active)
Cc1ccsc1/C=N/NC(=O)Cc1cc(=O)[nH][nH]1 | inactive
CCOC(=O)C[C@H]1c2ccc(C(F)(F)F)cc2S(=O)(=O)N1c1ccccc1 | inactive
O=C(c1ccco1)N1CCN(CCOc2ccccc2)CC1 | inactive
COc1ccc(CCn2c(NCCCN3CCOCC3)nc3c2c(=O)[nH]c(=O)n3C)cc1 | inactive
CC(C)(C)C(=O)CSc1ccc(S(=O)(=O)N2CCCC2)cn1 | inactive
COc1ccc(-c2ccc(CN3C(CC(C)C)C(=O)N(Cc4cn(CC5CCCCC5)nn4)CCS3(=O)=O)cc2)cn1 (stereo unspecified) | 20.6 µM (active)
CC(=O)N/C(=N/c1nc(C)cc(C)n1)Nc1ccc(F)cc1F | inactive
COc1cccc(CNC(=O)c2ccc3c(c2)sc2nc(-c4cccc(OC)c4)cn23)c1 | 6.51 µM (active)
CCOC(=O)C1=C(C)Nc2nc3ccccc3n2C1c1cccs1 (stereo unspecified) | inactive
CCNC(=O)N(CC)C[C@H]1N[C@@](CC)(C(=O)OC)[C@H]2C(=O)N(Cc3ccccc3)C(=O)[C@@H]12 | inactive
O=C(NCc1ccccc1)C1c2ccccc2OCC(=O)N1CCCN1CCOCC1 (stereo unspecified) | inactive
Cc1ccc(N2C(=O)C(NC(=O)c3c(F)cccc3F)(C(F)(F)F)C3=C2CC(C)(C)CC3=O)cc1 (stereo unspecified) | inactive
Cc1ccc(NC(=O)CCC(=O)N/N=C/c2ccco2)c(C)c1 | inactive

SMILES | Potency
CCN(CC(=O)Nc1cc(Cl)ccc1C)C(=O)Cn1c(=O)cnc2ccccc21 | inactive
CCOC(=O)C1CCN(C(=O)c2cccc(S(=O)(=O)N(CC)c3ccccc3)c2)CC1 | 14.6 µM (active)
Cc1ccc(-c2onc(C)c2C)cc1S(=O)(=O)Nc1ccccn1 | inactive
O=S(=O)(NCCCc1ccccc1)c1ccc(Br)cc1 | inactive
CCOC(=O)c1ccccc1NC(=S)N1CCC(C(N)=O)CC1 | inactive
CC1(C(=O)O)CCCN(C(=O)/C=C/c2ccccc2)C1 (stereo unspecified) | inactive
CCC1(C2CCN(C(=O)c3cccc(F)c3F)CC2)NC(=O)N(CCc2scnc2C)C1=O (stereo unspecified) | inactive
Cc1ccc2c(c1)N(CC(=O)NCC1CCCO1)C(=O)CO2 (stereo unspecified) | inactive
Fc1ccccc1COc1cccc2cccnc12 | inactive
COc1ccc(/C=N/N(C)C2=NS(=O)(=O)c3ccccc32)cc1OC | inactive
COC(=O)c1ccc2nc(-c3ccc(OC)c(OC)c3)c(Cc3ccccc3)n2c1 | 23.1 µM (active)
CC(=O)NNc1cc(=O)c2c(=O)n(C)c(=O)n(C)c2[nH]1 | inactive
CCOC(=O)C1CCN(C(=O)Nc2ccc(C)c(Cl)c2)CC1 | inactive
OCCc1ccc(NCCc2ccco2)cc1 | inactive
CC1(C)Cc2c(sc3nc4n(c(=N)c23)CCCCC4)CO1 | inactive
CCCCn1c(N)c(N(CC(C)C)C(=O)c2cccc(S(=O)(=O)N3CCN(C(C)=O)CC3)c2)c(=O)[nH]c1=O | inactive
O=C(NCc1ccco1)/C(=C/c1cccc([N+](=O)[O-])c1)NC(=O)c1ccco1 | inactive
Cn1c(-c2ccco2)nc2cc3ccccc3cc21 | 11.6 µM (active)
